D2 PAM-1 – potentiates the human D2 dopamine receptor allosterically; DiscoveRx D2 beta-arrestin cells, luminescence, 90 min; 100% = 57 uM dopamine signal; potentiation, % (concentration not given with the values); 360,000 compounds, 0.23% hits; AID 624464; in the data active = potentiation above about 50%; inconclusive = mostly about 30% to 49%
Target sequence (P14416 whole entry, looked up): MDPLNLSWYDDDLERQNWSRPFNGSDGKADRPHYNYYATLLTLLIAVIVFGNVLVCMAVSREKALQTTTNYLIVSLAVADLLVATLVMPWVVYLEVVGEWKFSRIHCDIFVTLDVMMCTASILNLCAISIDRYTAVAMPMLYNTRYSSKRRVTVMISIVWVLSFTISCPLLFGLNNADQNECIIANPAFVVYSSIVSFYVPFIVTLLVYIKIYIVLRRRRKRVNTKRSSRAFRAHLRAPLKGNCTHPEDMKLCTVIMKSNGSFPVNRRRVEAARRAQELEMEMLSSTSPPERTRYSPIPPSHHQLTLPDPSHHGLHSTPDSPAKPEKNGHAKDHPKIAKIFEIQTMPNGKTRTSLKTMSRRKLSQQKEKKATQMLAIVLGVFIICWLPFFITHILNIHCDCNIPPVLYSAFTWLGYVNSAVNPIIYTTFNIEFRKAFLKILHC
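D2 cells co-treated with compound plus 50 nM dopamine (EC20) for 90 min at 37 deg C to detect potentiation. Beta-arrestin recruitment was read as enzyme-fragment luminescence after 1 h at ambient temperature. Full response was set by 57 uM dopamine.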
D2 ag-1 – agonists of human D2 dopamine receptor (beta-arrestin). activation, % (no concentration beside the values). DiscoveRx PathHunter D2 beta-arrestin, luminescence, 90 min; 100% = 57 uM dopamine signal. 360,000 compounds, 0.084% hits; in the data active = activation above about 40%; inconclusive = between about 15% and that limit
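DiscoveRx PathHunter D2 beta-arrestin cells (2,100/well) attached overnight, then compound-stimulated 90 min at 37 C in HBSS/10 mM HEPES/0.1% Tween-20 buffer; beta-galactosidase complementation read by luminescence after 1 h at ambient temperature. Dopamine 57 uM final (EC100) as control.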
D2 ag-2 – agonists of human D2 dopamine receptor; HEK293 T-REx D2 cells, calcium flux agonist mode; P14416; activation, % at 2 µM; AID 485358; 340,000 compounds, 0.53% hits;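 active = activation over 3 SD above normal in the single-dose calcium agonist read, cut at about 30% in these data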; note: 0% is about no effect
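Tetracycline-induced HEK293 Trex cells with D2 receptor force-coupled to calcium signaling, plated overnight at 30 C and loaded with no-wash calcium dye. Calcium flux read kinetically for 180 s after compound addition; responses flag agonists.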
D2 antagonist – antagonists of human D2 dopamine receptor; P14416; HEK293 TREx D2 cells, calcium flux, dopamine EC80; inhibition, % at 10 µM; 340,000 compounds, 2% hits; in the data active = inhibition above about 30%; inactive = below that, where a call was filed; note: 0% is about no effect
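Overnight-induced (tetracycline, 30 C) HEK293 T-REx cells carrying force-coupled D2 receive a no-wash calcium dye, then compound, then EC80 dopamine at 180 s; signals are read kinetically throughout.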
D2 PAM-2 – positive allosteric modulators of human D2 dopamine receptor; P14416; HEK293 T-REx D2, calcium flux, EC20 dopamine potentiation; potentiation, % at 10 µM; 340,000 compounds, 0.34% hits; AID 485347;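 active = potentiation over 3 SD above the plate norm, cut at about 30% in these data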; note: 0% is about no effect
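Potentiation of an EC20 dopamine calcium response measured kinetically over 180 s, after a preceding 180 s compound-only read flagging agonists. Cells: inducible Hek293 Trex D2 line, 4000/well, cultured overnight at 30 C before dye loading.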
D3 ag – D3 receptor agonism confirmed, beta-arrestin readout; shares compounds with D2 ag-2; DiscoveRx D3 beta-arrestin cells, luminescence, 90 min; Potency, µM (highest dose often 76.9 µM), inactives show at the highest dose activation, most hits filed as activators; 2,300 compounds, 4% hits;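 note: potency is the fitted concentration of half-maximal effect; 100% = dopamine control response; nearly all actives have a fitted effect of over 70% in size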
D2 ag-3 – D2 receptor agonism, beta-arrestin counterscreen. shares compounds with D2 ag-2. DiscoveRx PathHunter D2 beta-arrestin, luminescence, 90 min; response scale: percent relative to full dopamine signal. Potency, µM (highest dose often 76.9 µM), for inactives: top-dose activation, hits mostly activators. 2,300 compounds, 5.9% hits. AID 720507; note: potency is the fitted concentration of half-maximal effect; % of control where 0% means no effect; nearly all actives have a fitted effect of over 70% in size
* hit, by the source's call; ! = not confirmed by another sample. An excerpt weighted towards active compounds, which were near 2.4% of everything screened. Unless noted, calls come from the whole dose curve; as a rule, active = well fitted activation curve with a large enough effect; inconclusive = small, poorly fitted or top-dose-only effect; inactive = flat fitted curve, though single readings scatter.

For O=C(c1sccc1Cl)N1CCN(Cc2ccc3c(c2)OCO3)CC1 the results were D2 PAM-1 -15, D2 ag-1 5, D2 ag-2 50*, D2 antagonist 67*, D2 PAM-2 -25, D3 ag -7% and D2 ag-3 3%.
For CCCC(C)C(=O)Nc1ncc(S(=O)(=O)c2ccc([N+](=O)[O-])cc2)s1 (stereo unspecified) the results were D2 PAM-1 11, D2 ag-1 14, D2 ag-2 23, D2 antagonist 19, D2 PAM-2 10, D3 ag inconclusive and D2 ag-3 24%.
CCN(CC)CC(C)CNC(=O)CN1C(=O)CSc2ccc(S(=O)(=O)N3CCOCC3)cc21 (stereo unspecified) was read as D2 PAM-1 -2, D2 ag-1 0, D2 ag-2 54*!, D2 antagonist -8, D2 PAM-2 -11, D3 ag -3% and D2 ag-3 5%.
For O=C(CNc1cccc([N+](=O)[O-])c1)NCCCc1ccccc1 the results were D2 PAM-1 -6, D2 ag-1 -4, D2 ag-2 0, D2 antagonist 11 and D2 PAM-2 -11.
For CCCN(CC1CC1)C(=O)COC(=O)c1oc2c(F)cccc2c1C the results were D2 PAM-1 15, D2 ag-1 inconclusive, D2 ag-2 43*, D2 antagonist 41*, D2 PAM-2 -18, D3 ag 25% and D2 ag-3 inconclusive.
Cc1ccc(NC(=O)c2cccc(N3C(=O)C4C5C=CC(C5)C4C3=O)c2)cc1C (stereo unspecified) was read as D2 PAM-1 -4, D2 ag-1 7, D2 ag-2 2, D2 antagonist 5 and D2 PAM-2 5.
Screening Cc1cc(-c2nnc(SCC(=O)N3C(C)CCCC3C)o2)no1 (stereo unspecified) returned D2 PAM-1 0, D2 ag-1 -1, D2 ag-2 -1, D2 antagonist -4 and D2 PAM-2 6.
Cc1nn(C)c(C)c1/C=C(/C(=O)C(C)C)n1cncn1 was read as D2 PAM-1 -12, D2 ag-1 -2, D2 ag-2 4, D2 antagonist 10, D2 PAM-2 -6, D3 ag -7% and D2 ag-3 -5%.
COc1ccc(C(=O)NCC(=O)N/N=C/c2cn[nH]c2-c2ccccc2)cc1 was read as D2 PAM-1 -3, D2 ag-1 10, D2 ag-2 11, D2 antagonist 19, D3 ag -1% and D2 ag-3 7%.
COc1cccc(CN2CCN(Cc3cc4ccccc4[nH]3)CC2CCO)c1 (stereo unspecified) was read as D2 PAM-1 -20, D2 ag-1 -1, D2 ag-2 31*, D2 antagonist 12, D2 PAM-2 -18, D3 ag -9% and D2 ag-3 -3%.
Screening CN1c2ccccc2C(C)(C)[C@]12C=Cc1cc(O)ccc1O2 returned D2 PAM-1 19, D2 ag-1 -2, D2 ag-2 0, D2 antagonist -1 and D2 PAM-2 -28.
`C[C@@H](CN1CCC(Cc2ccccc2)CC1)[C@@H](O)c1ccc(O)cc1` gave D2 PAM-1 6, D2 ag-1 -4, D3 ag 7% and D2 ag-3 27%.
Screening Cc1ccc([N+](=O)[O-])c(OCCN2CCNCC2)c1 returned D2 PAM-1 -4, D2 ag-1 -1, D2 ag-2 68*, D2 antagonist 71*, D2 PAM-2 -17, D3 ag inconclusive and D2 ag-3 4%.
`Cc1ccc(F)cc1NC(=O)CN1CCN(c2ccccn2)CC1` gave D2 PAM-1 -9, D2 ag-1 inconclusive, D2 ag-2 27, D2 antagonist 50*, D2 PAM-2 -8, D3 ag 19% and D2 ag-3 inconclusive.
`CCOC(=O)CNC=C(C(=O)OCC)C(=O)OCC` gave D2 PAM-1 8, D2 ag-1 -2, D2 ag-2 -1, D2 antagonist -4 and D2 PAM-2 15.
CCCCn1c(=O)c2oc3ccccc3c2n(Cc2ccc(OC)cc2)c1=O was read as D2 ag-2 1 and D2 PAM-2 4.
`O=C(CSC1=NS(=O)(=O)c2ccccc2N1)NCCc1ccccc1` gave D2 PAM-1 -7, D2 ag-1 2, D2 ag-2 28, D2 antagonist 11, D2 PAM-2 1, D3 ag 6% and D2 ag-3 0%.
Cc1cc(=O)[nH]c(N2CCN(Cc3ccccc3)CC2)n1 was read as D2 PAM-1 0, D2 ag-1 6, D2 ag-2 40*, D2 antagonist -16, D2 PAM-2 -14, D3 ag -12% and D2 ag-3 9%.
Nc1nonc1-n1nnc(C(=O)N/N=C/c2cccs2)c1-c1ccc2c(c1)OCO2 was read as D2 PAM-1 10, D2 ag-1 -2, D2 ag-2 20, D2 antagonist 7, D2 PAM-2 18, D3 ag -6% and D2 ag-3 0%.
Screening CCOC(=O)C1=C(CSc2nc(CC)c(C)cc2C#N)OC(N)=C(C#N)C1c1ccc(OC)cc1 (stereo unspecified) returned D2 PAM-1 2, D2 ag-1 -2, D2 ag-2 3, D2 antagonist 13, D2 PAM-2 -1, D3 ag 10% and D2 ag-3 2%.
C/C(=N\NC(=O)c1nnn(-c2nonc2N)c1-c1ccc2c(c1)OCO2)c1ccccc1 was read as D2 PAM-1 4, D2 ag-1 -4, D2 ag-2 10, D2 antagonist -58, D2 PAM-2 24, D3 ag -8% and D2 ag-3 -7%.
For COc1ccccc1-c1oc2ccccc2c1-c1ccc2cc[nH]c2c1 the results were D2 PAM-1 -3, D2 ag-1 4, D2 ag-2 0, D2 antagonist -5, D2 PAM-2 16, D3 ag 1% and D2 ag-3 3%.
`O=C(NCc1ccccc1)c1cnc(N2CCCCC2)c2ccccc12` gave D2 ag-2 -2 and D2 PAM-2 -3.
`Cc1cccc(-c2nc3c4ccccc4nc(N4CCN(c5ccccc5F)CC4)n3n2)c1` gave D2 ag-2 0 and D2 PAM-2 6.

Source: PubChem BioAssay (National Center for Advancing Translational Sciences (NCATS))
